Results on 114 sequences are retold here after the supplement of paper PMC12636033.

± gives the standard deviation of the averaged measurements. In all, about 33,000 sequences were measured (“E-score (rank enrichment, -0.5 to 0.5)”: median about -0.0043, highest 2% from about 0.24 on). For the sample, the highest values were picked, then their nearest neighbours and some sequences at random.

This experiment relates to 2Sp-muMax20 (muMax20 with two 2,6-bis(methyl)pyridine Cys staples). Put plainly: PBM 8-mer E-score (E-score (rank enrichment, -0.5 to 0.5)); higher = stronger preferential binding. The protocol:
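Protein binding microarray (universal PBM chip covering all 10-mers in fixed probe flanks) with chemically synthesized human Max(13-93) bHLH-LZ analogs (not full-length Max) bearing noncanonical residues (hArg, Tha, Aib, Nle at 65) and aromatic Cys staples. Read-out per 8-mer (and its reverse complement): E-score (rank-based enrichment, -0.5 to 0.5) and Z-score of median probe intensity.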
In the case of AACGACTA, the “PBM 8-mer E-score” value is 0.0385 ± 0.073.
To GAAAAGGC belongs 0.308 ± 0.013; to ATACGTAC, 0.185 ± 0.07.
Regarding ACATGTAC, the “PBM 8-mer E-score” value amounted to 0.311 ± 0.0047.
To AATGCTGT belongs -0.0251 ± 0.073.
With CACGCGTA the figure was 0.175 ± 0.043; with ATGCGCAT, 0.335 ± 0.061; with TGGGAGAA, 0.0249 ± 0.058.
With CGTGACCA the figure was 0.1 ± 0.098; with CATAATTA, 0.253 ± 0.034.
As for TATCCATA, the “PBM 8-mer E-score” value worked out at 0.15 ± 0.012.
With ATCACGCC the figure was 0.192 ± 0.043.
To AGGCTAGA belongs -0.144 ± 0.033.
To CGCGAGGC belongs -0.0315 ± 0.0085; to GATTAATC, -0.0645 ± 0.077.
For the sequence CCCAAACC, the “PBM 8-mer E-score” value was 0.0283 ± 0.012.
With GACTATGC the figure was 0.0616 ± 0.023; with GCCTCAAC, 0.0347 ± 0.072; with ATACAAGC, 0.252 ± 0.076.
To ATATCTTC belongs 0.294 ± 0.022; to CGGAATAC, -0.144 ± 0.035; to ATTAATTG, 0.157 ± 0.057.
In the case of CATGCACC, the “PBM 8-mer E-score” value was 0.161 ± 0.0063.
To ATTCAGAC belongs -0.0466 ± 0.061.
With AGTATAAC the figure was 0.0726 ± 0.034; with ATTAATAC, 0.256 ± 0.1.
For the sequence CGTAATAG, the “PBM 8-mer E-score” value came to 0.118 ± 0.1.
AGGATTTG: the “PBM 8-mer E-score” value worked out at -0.0789 ± 0.0065.
To CGGTTCCC belongs -0.179 ± 0.095; to GTCGGCAC, -0.0877 ± 0.06; to GTATAAAC, 0.0938 ± 0.044.
With ACGTGTAA the figure was 0.173 ± 0.072.
Regarding AGCCCATA, the “PBM 8-mer E-score” value is 0.238 ± 0.035.
Consider ACGTGGTC, for which the “PBM 8-mer E-score” value stood at 0.129 ± 0.092.
Take CATACTAG: the “PBM 8-mer E-score” value was 0.243 ± 0.0018.
To ACATGTGA belongs 0.312 ± 0.0028; to CCATTGTA, 0.214 ± 0.022.
With GAAAATTA the figure was 0.291 ± 0.063; with ATCATATG, 0.138 ± 0.065; with ACATGTCG, 0.164 ± 0.071.
With CAAACGGC, the “PBM 8-mer E-score” value came to -0.18938 ± 4.9e-05.
As to CGTCGCGA, the “PBM 8-mer E-score” value is 0.00718 ± 0.059.
Turning to ACCTGCCA, the “PBM 8-mer E-score” value is -0.188 ± 0.047.
With AACATTAC the figure was 0.169 ± 0.003; with AGAATTTA, 0.284 ± 0.096.
ATGTAATC: the “PBM 8-mer E-score” value is 0.236 ± 0.023.
To CAGCGTCC belongs -0.107 ± 0.044; to CTAATATC, 0.173 ± 0.038.
GTGATGTA: the “PBM 8-mer E-score” value worked out at 0.268 ± 0.018.
To GAGCTCAC belongs 0.0534 ± 0.12.
With AAAGATAA the figure was 0.218 ± 0.028.
To CTTCCGAA belongs -0.23 ± 0.024; to CGGGTCAC, -0.118 ± 0.034.
For CTGGCGGC, the “PBM 8-mer E-score” value came out at -0.155 ± 0.055.
With TCGGAGAA the figure was -0.136 ± 0.017; with AGATGTGG, 0.0241 ± 0.00082.
Take ATATAAAG: the “PBM 8-mer E-score” value was 0.21 ± 0.017.
With ATTATGTG the figure was 0.19 ± 0.015.
With AACTTCAA, the “PBM 8-mer E-score” value was determined as 0.0284 ± 0.018.
To ATCCAGTG belongs -0.0872 ± 0.065.
For the sequence ACACGTAT, the “PBM 8-mer E-score” value turned out to be 0.178 ± 0.052.
With AACGTGCA the figure was 0.149 ± 0.025.
With ATCCAAGA the figure was -0.0976 ± 0.054; with AAATTATG, 0.134 ± 0.036.
To ATCGTAAG belongs -0.0242 ± 0.048.
Take ACGTGGTA: the “PBM 8-mer E-score” value was 0.146 ± 0.11.
As to ATATATGG, the “PBM 8-mer E-score” value is 0.285 ± 0.018.
To CACGCGCC belongs 0.262 ± 0.027; to GATATTAC, 0.178 ± 0.026; to CCCCGATC, -0.166 ± 0.013.
To AAAACATA belongs 0.0989 ± 0.11.
To TATGCCGA belongs -0.0358 ± 0.062; to ACCTCCCA, -0.071 ± 0.0025; to CATACTAC, 0.0746 ± 0.039.
Consider CGAGGCTC, for which the “PBM 8-mer E-score” value is -0.224 ± 0.035.
With ATCGGGAA the figure was -0.0836 ± 0.067.
For GTACTAAC, the “PBM 8-mer E-score” value is 0.127 ± 0.038.
Regarding ACCCCTAT, the “PBM 8-mer E-score” value was 0.267 ± 0.044.
In the case of ACCCACGC, the “PBM 8-mer E-score” value was 0.138 ± 0.023.
Turning to ATGTGAAC, the “PBM 8-mer E-score” value is 0.119 ± 0.0064.
With ACATGGGA the figure was 0.162 ± 0.035.
To CAGCGTGG belongs 0.039 ± 0.028; to ATACGCAG, 0.0458 ± 0.043; to TACATATA, 0.262 ± 0.09.
To CCACGTAC belongs 0.0687 ± 0.048; to ATGCATTA, 0.319 ± 0.0086.
With CGGTTCGA, the “PBM 8-mer E-score” value amounted to -0.0332 ± 0.043.
With GGCTCAGA the figure was -0.204 ± 0.025; with AACACACA, 0.118 ± 0.081.
Take AGTGTGTA: the “PBM 8-mer E-score” value is 0.0578 ± 0.047.
For the sequence ATGAAAGA, the “PBM 8-mer E-score” value is 0.095 ± 0.12.
To GTAATTAA belongs 0.123 ± 0.033; to CTATTATA, 0.0957 ± 0.01.
To TTATTCAA belongs 0.133 ± 0.037.
On to TACAGGTA, for which the “PBM 8-mer E-score” value was 0.0603 ± 0.031.
With CTAATTAG the figure was -0.0106 ± 0.077; with CATATATG, 0.308 ± 0.036; with ACCATGTA, 0.0783 ± 0.049.
As to AAGCTGAT, the “PBM 8-mer E-score” value is 0.294 ± 0.012.
To AGCATGCG belongs 0.275 ± 0.0033; to GCACGTGA, 0.29 ± 0.034.
With ATCACGAT, the “PBM 8-mer E-score” value amounted to 0.00138 ± 0.12.
With GAAATGTA the figure was 0.0185 ± 0.077.
To AACATGTT belongs 0.304 ± 0.043; to CCAGAGAC, -0.05 ± 0.076.
With AAATGCTG the figure was 0.0946 ± 0.018; with AGGGGTTA, 0.124 ± 0.052; with CGTATGCC, -0.0525 ± 0.034.
As to GCAGCGAA, the “PBM 8-mer E-score” value is -0.157 ± 0.066.
To CTTCCCCA belongs 0.0675 ± 0.046; to GAAATCAC, 0.142 ± 0.072.
In the case of AATGAATT, the “PBM 8-mer E-score” value came to 0.179 ± 0.031.
Turning to ATGCGTAC, the “PBM 8-mer E-score” value is 0.00487 ± 0.0049.
Turning to CTGCATTA, the “PBM 8-mer E-score” value was 0.107 ± 0.025.
